# Reference: PubChem BioAssay
# Values joined by “and” are separate entries in the source; they are usually repeats but may differ in a detail not shown here. Equal values may be shown once. Active and inactive are the calls of the source.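 The calls were made as follows, unless noted: active = thallium flux through the channel raised or lowered by more than 3 SD from vehicle-only wells, actives on both sides; inactive = the rest.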
# Tests used:
# [1] = liver-stage malaria parasite growth inhibition, primary screen, cell-based, HepG2, luciferase luminescence, HepG2 viability (AID 624349; in the data active = parasite load remaining mostly below about 12%, no sharp cut-off; inactive = mostly above about 10%;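 also: 100% = mean of DMSO negative control wells on the same plate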); details: P. berghei liver stage in HepG2, luciferase luminescence, concentration not given here; parasite load remaining: stronger effect = lower value; viability: measured here: HepG2 viability without parasites
# [2] = Cy5 fluorescence interference with SSB-bound oligo, artefact control for HCV NS3 helicase inhibitor project, biochemical, NIH Clinical Collection, E. coli SSB (AID 743268; call rule not given here)
# [3] = test system: Hepatitis C virus NS3 helicase; assay: HCV NS3 helicase inhibitors, primary screen, biochemical, fluorescence polarization, NIH Clinical Collection (AID 743270; call rule not given here); details: NS3 helicase binding to Cy5-dT15 DNA, stronger effect = higher value, concentration not given here
# [4] = target: Single-stranded DNA-binding protein (Escherichia coli (strain K12)) (UniProt P0AGE0); assay: E. coli SSB displacement from DNA, counter-screen for HCV NS3 helicase inhibitor project, biochemical, fluorescence polarization, NIH Clinical Collection (AID 743271; in the data active = inhibition above about 28%); details: stronger effect = higher value, concentration not given here
# [5] = fluorescence interference in NS3h assay format, artefact control for HCV NS3 helicase inhibitor project, biochemical, NIH Clinical Collection (AID 743272; call rule not given here;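 also: HCV NS3 helicase with a Cy5 labelled single stranded DNA probe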); details: fluorescence interference counterscreen, stronger effect = lower value
# [6] = test system: Neuropilin-2 / VEGF-C interaction (human); assay: inhibitors of NRP2–VEGF-C binding, biochemical, microplate binding format, z-score (AID 743281; call rule not given here); details: microplate NRP2/VEGF-C binding assay; stronger effect = lower value
# [7] = modulation of C. elegans fzo-1 (AID 1259413; call rule not given here;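 also: fzo-1 mutant C. elegans worms in liquid wells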); details: C. elegans fzo-1 modulator screen, mean read-out; stronger effect = higher value
# [8] = sensitizers of A549 cells to miR-34 induction, primary screen, imaging, A549 dox-inducible miR-34, nuclei and caspase counts (AID 1347080;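 active = compounds whose cell count with miR-34 switched on is under 0.7 times the count with it off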); details: A549 miR-34 inducible, Hoechst nuclei count, 48 h
# [9] = viability rescue of complex I mutant cybrids, primary screen, cell-based, galactose medium, ATP luminescence (AID 1645843;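 active = z-score of at least 1.8 in each of two replicates, scored against plate mean and spread of sample wells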;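 also: positive z means more ATP and so rescue of galactose-driven cybrid death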); details: complex I mutant cybrid cells, 72 h, stronger effect = higher value
# F380Y = assay: modulators of BK channel variants, profiling panel, selectivity assay, cell-based, U2OS BacMam, thallium flux, beta subunits (AID 1259406); details: at 30 µM;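 also: initial slope of Thallos dye fluorescence rise after thallium is added; log ratio against the mean of 0.3% DMSO vehicle wells on the same plate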
# F380Y/beta1 = assay: as above; details: at 30 µM
# F380Y/beta2Delta = assay: as above; details: at 30 µM
# F380Y/beta4 = assay: as above; details: at 30 µM
# [10] = target: Calcium-activated potassium channel subunit alpha-1 (Homo sapiens) + Leucine-rich repeat-containing protein 26 (Homo sapiens) (UniProt Q12791+Q2I0M4); assay: as above; details: F380Y/Slo1WT/gamma1, at 30 µM
# Chain of Calcium-activated potassium channel subunit alpha-1 (Homo sapiens) + Leucine-rich repeat-containing protein 26 (Homo sapiens) (Q2I0M4 whole entry, looked up, one chain of several): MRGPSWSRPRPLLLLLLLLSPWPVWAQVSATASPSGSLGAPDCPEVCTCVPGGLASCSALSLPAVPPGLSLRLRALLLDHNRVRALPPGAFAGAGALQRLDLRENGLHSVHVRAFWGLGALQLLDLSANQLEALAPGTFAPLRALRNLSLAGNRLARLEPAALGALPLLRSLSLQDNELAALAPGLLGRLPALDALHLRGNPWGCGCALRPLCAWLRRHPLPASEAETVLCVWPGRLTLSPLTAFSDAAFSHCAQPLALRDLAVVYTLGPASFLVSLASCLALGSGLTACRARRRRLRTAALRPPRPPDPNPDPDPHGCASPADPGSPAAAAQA
# R275C = assay: as above; details: at 30 µM
# R275C/beta1 = assay: as above; details: at 30 µM
# R275C/beta2Delta = assay: as above; details: at 30 µM
# R275C/beta4 = assay: as above; details: at 30 µM
# R275C/Slo1WT/beta2 = assay: as above; details: at 30 µM
# [11] = survival rescue of mitochondrial mutant cells in low glucose, primary screen, MELAS cybrids, Rieske KO mouse fibroblasts, CellTiter-Glo (AID 1508586;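 active = mean z-score across replicates of 1.96 or higher in either the MELAS or the Rieske mutant cell line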;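 also: z relative to plate mean and SD of compound and empty wells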)
# [12] = stronger effect = lower value, cell number ratio, induced over uninduced
# [13] = measured here: relative caspase fold change +Dox/-Dox
# [14] = measured here: total cells with miR-34 induction, stronger effect = lower value
# [15] = measured here: total cells without miR-34 induction
# [16] = MELAS cybrid survival, CellTiter-Glo 48 h, stronger effect = higher value
# [17] = Rieske KO mouse fibroblast survival, CellTiter-Glo 72 h
compound,measurement,setting,value
CC1CC2C3CCC4=CC(=O)C=CC4(C)[C@@]3(Cl)C(O)CC2(C)C1(O)C(=O)CO (some centres undefined),parasite load remaining,[1],68.1% (inactive)
same,viability,[1],67.8%
same,fluorescence ratio,[2],0.98 (inactive)
same,inhibition,[3],-0.22% (inactive)
same,inhibition,[4],-1.97% (inactive)
same,fluorescence ratio,[5],0.95 (inactive)
same,z-score,[6],0.0119 (inactive)
same,mean signal,[7],282 (inactive)
same,fold change,[8]; [12],0.839 (inactive)
same,fold change,[8]; [13],1.07
same,cell count,[8]; [14],7120
same,cell count,[8]; [15],8490
same,z-score,[9],1.36 (inactive)
same,log fold change Tl+ flux,F380Y,0.104 (inactive)
same,log fold change Tl+ flux,F380Y/beta1,0.0975 (active)
same,log fold change Tl+ flux,F380Y/beta2Delta,-0.00287 (inactive)
same,log fold change Tl+ flux,F380Y/beta4,0.0497 (inactive)
same,log fold change Tl+ flux,[10],0.0373 (inactive)
same,log fold change Tl+ flux,R275C,-0.0315 (inactive)
same,log fold change Tl+ flux,R275C/beta1,0.106 (active)
same,log fold change Tl+ flux,R275C/beta2Delta,0.0411 (inactive)
same,log fold change Tl+ flux,R275C/beta4,0.0585 (inactive)
same,log fold change Tl+ flux,R275C/Slo1WT/beta2,0.0245 (inactive)
O=c1[nH]c2ccccc2c2ccccc12,fold change,[8]; [12],0.926 (inactive) and 0.97 (inactive)
same,fold change,[8]; [13],0.939 and 0.926
same,cell count,[8]; [14],7660 and 2830
same,cell count,[8]; [15],8280 and 2920
same,z-score,[9],0.885 (inactive)
same,log fold change Tl+ flux,F380Y,0.027 (inactive)
same,log fold change Tl+ flux,F380Y/beta1,0.0377 (inactive)
same,log fold change Tl+ flux,F380Y/beta2Delta,0.0285 (inactive)
same,log fold change Tl+ flux,F380Y/beta4,0.0704 (inactive)
same,log fold change Tl+ flux,[10],-0.0148 (inactive)
same,log fold change Tl+ flux,R275C,0.0279 (inactive)
same,log fold change Tl+ flux,R275C/beta1,-0.057 (inactive)
same,log fold change Tl+ flux,R275C/beta2Delta,0.0385 (inactive)
same,log fold change Tl+ flux,R275C/beta4,-0.0579 (inactive)
same,log fold change Tl+ flux,R275C/Slo1WT/beta2,-0.0287 (inactive)
Fc1ccc(C2CCNCC2COc2ccc3c(c2)OCO3)cc1 (centres undefined),parasite load remaining,[1],-4.52% (inactive)
same,viability,[1],0.26%
same,fluorescence ratio,[2],1 (inactive)
same,inhibition,[3],-15% (inactive)
same,inhibition,[4],3.34% (inactive)
same,fluorescence ratio,[5],0.83 (inactive)
same,fold change,[8]; [12],0.992 (inactive) and 1.04 (inactive) and 0.943 (inactive)
same,fold change,[8]; [13],1.42 and 1.09 and 2.45
same,cell count,[8]; [14],5960 and 7070 and 8540
same,cell count,[8]; [15],6000 and 6830 and 9050
same,z-score,[11]; [16],-1.22 (inactive)
same,z-score,[11]; [17],0.964
same,z-score,[9],-0.98 (inactive) and -1.43 (inactive)
same,log fold change Tl+ flux,F380Y,0.146 (active)
same,log fold change Tl+ flux,F380Y/beta1,0.116 (inactive)
same,log fold change Tl+ flux,F380Y/beta2Delta,0.246 (active)
same,log fold change Tl+ flux,F380Y/beta4,0.274 (active)
same,log fold change Tl+ flux,[10],0.0579 (inactive)
same,log fold change Tl+ flux,R275C,0.0588 (inactive)
same,log fold change Tl+ flux,R275C/beta1,0.254 (active)
same,log fold change Tl+ flux,R275C/beta2Delta,0.126 (active)
same,log fold change Tl+ flux,R275C/beta4,0.218 (active)
same,log fold change Tl+ flux,R275C/Slo1WT/beta2,-0.0537 (inactive)
O=c1cnn([C@@H]2O[C@H](CO)[C@@H](O)[C@H]2O)c(=O)[nH]1,parasite load remaining,[1],51.8% (inactive)
same,viability,[1],79.3%
same,fluorescence ratio,[2],0.94 (inactive)
same,inhibition,[3],-2.84% (inactive)
same,inhibition,[4],-1.97% (inactive)
same,fluorescence ratio,[5],0.89 (inactive)
same,z-score,[6],-0.659 (inactive)
same,mean signal,[7],301 (inactive)
same,log fold change Tl+ flux,F380Y,-0.0103 (inactive)
same,log fold change Tl+ flux,F380Y/beta1,0.0132 (inactive)
same,log fold change Tl+ flux,F380Y/beta2Delta,-0.027 (inactive)
same,log fold change Tl+ flux,F380Y/beta4,0.00308 (inactive)
same,log fold change Tl+ flux,[10],-0.026 (inactive)
same,log fold change Tl+ flux,R275C,0.00432 (inactive)
same,log fold change Tl+ flux,R275C/beta1,-0.00973 (inactive)
same,log fold change Tl+ flux,R275C/beta2Delta,-0.0295 (inactive)
same,log fold change Tl+ flux,R275C/beta4,-0.0439 (inactive)
same,log fold change Tl+ flux,R275C/Slo1WT/beta2,-0.0257 (inactive)
CN(C)[C@@H]1C(=O)C(C(=O)NCN2CCCC2)=C(O)[C@@]2(O)C(=O)C3=C(O)c4c(O)cccc4[C@@](C)(O)C3CC12 (some centres undefined),parasite load remaining,[1],77.2% (inactive) and 69.4% (inactive)
same,viability,[1],91.9% and 67.8%
same,fluorescence ratio,[2],0.68 (active)
same,inhibition,[3],-3.71% (inactive)
same,inhibition,[4],45.3% (active)
same,fluorescence ratio,[5],0.76 (active)
same,z-score,[6],0.267 (inactive)
same,mean signal,[7],213 (inactive)
same,fold change,[8]; [12],0.896 (inactive)
same,fold change,[8]; [13],0.92
same,cell count,[8]; [14],9290
same,cell count,[8]; [15],10400
same,log fold change Tl+ flux,F380Y,-0.0801 (inactive)
same,log fold change Tl+ flux,F380Y/beta1,-0.00765 (inactive)
same,log fold change Tl+ flux,F380Y/beta2Delta,-0.0371 (inactive)
same,log fold change Tl+ flux,F380Y/beta4,-0.0313 (inactive)
same,log fold change Tl+ flux,[10],0.0591 (inactive)
same,log fold change Tl+ flux,R275C,0 (inactive)
same,log fold change Tl+ flux,R275C/beta1,-0.0252 (inactive)
same,log fold change Tl+ flux,R275C/beta2Delta,0.0108 (inactive)
same,log fold change Tl+ flux,R275C/beta4,-0.0407 (inactive)
same,log fold change Tl+ flux,R275C/Slo1WT/beta2,0.0233 (inactive)
C=C1/C(=C\C=C2/CCC[C@]3(C)[C@@H]([C@H](C)CCCC(C)(C)O)CC[C@@H]23)C[C@@H](O)C[C@@H]1O,parasite load remaining,[1],39.1% (inactive) and 53.6% (inactive)
same,viability,[1],72.4% and 142%
same,fluorescence ratio,[2],0.98 (inactive)
same,inhibition,[3],3.56% (inactive)
same,inhibition,[4],2.21% (inactive)
same,fluorescence ratio,[5],0.91 (inactive)
same,fold change,[8]; [12],1.03 (inactive) and 0.94 (inactive)
same,fold change,[8]; [13],1.63 and 1.45
same,cell count,[8]; [14],5100 and 8330
same,cell count,[8]; [15],4940 and 8850
same,z-score,[11]; [16],-0.162 (inactive)
same,z-score,[11]; [17],-0.598
same,z-score,[9],-0.805 (inactive)
same,log fold change Tl+ flux,F380Y,0.103 (inactive)
same,log fold change Tl+ flux,F380Y/beta1,0.0867 (inactive)
same,log fold change Tl+ flux,F380Y/beta2Delta,0.0281 (inactive)
same,log fold change Tl+ flux,F380Y/beta4,0.0801 (inactive)
same,log fold change Tl+ flux,[10],0.0668 (inactive)
same,log fold change Tl+ flux,R275C,-0.0123 (inactive)
same,log fold change Tl+ flux,R275C/beta1,0.0898 (active)
same,log fold change Tl+ flux,R275C/beta2Delta,0.0428 (inactive)
same,log fold change Tl+ flux,R275C/beta4,0.0602 (inactive)
same,log fold change Tl+ flux,R275C/Slo1WT/beta2,-0.0015 (inactive)
